In all, about 330,000 compounds went through this assay and about 7,700 (2.3%) were called active. Another 26% or so got no clear call; they are omitted. This excerpt belongs to a sample that is enriched for actives. Values without a mark were called inactive. Calls come from the whole dose curve; as a rule, active = well fitted inhibition curve with a large enough effect; inconclusive = small, poorly fitted or top-dose-only effect, or effect the other way; inactive = flat fitted curve, though single readings scatter.
Test: qHTS screen for small molecules that inhibit ELG1-dependent DNA repair in human embryonic kidney (HEK293T) cells expressing luciferase-tagged ELG1; note: nearly all actives have a fitted effect of over 55% in size
Settings: HEK293T ELG1-luciferase reporter, luminescence, 16 h, DNA damage induced by 5-fluorouridine; series mostly up to 46.1 µM; activity change, negative = inhibition: at the top concentration
How it was run: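 5-Fluorouridine DNA damage + compound/DMSO, 2,000 cells/well, 16 h, 37 °C/5% CO2. ONE-Glo, 30 min RT, luminescence. Readout = decrease in reporter signal.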
% is set by controls: 0 for no effect and ±100 for the full control effect; potency is the fitted concentration of half-maximal effect.

Compound	Potency	activity change, negative = inhibition
CN(C)c1ccc(C2N(C)C(=O)c3ccccc3N2C)cc1 (centres undefined)		1.38%
Cn1c(=O)oc2cc(S(=O)(=O)N3CCC(C(=O)Nc4ccc(OC(F)(F)F)cc4)CC3)ccc21		9.71%
O=S(=O)(c1ccc(SCc2ccc(Br)cc2)nc1)N1CCOCC1		2.85%
CCc1nc(Nc2ccc(NC(C)=O)cc2)c2oc3ccccc3c2n1		-14.5%
CCCSc1nc2c(c(=O)[nH]c(=O)n2C)n1CCc1ccccc1		-5.55%
Cc1ccc(S(=O)(=O)N2CCOCC2)cc1NC(=O)CSc1nnc(N)s1		-8.75%
COc1ccc(Cl)cc1NC(=O)CN(C)C(=O)c1cc(-c2cccs2)nn1-c1ccccc1		-10.8%
O=C(CCCC(=O)N1CCN(c2cccc(Cl)c2)CC1)c1ccccc1		5.86%
CN(C)C(=O)CCc1ccc2c3c([nH]c2c1)[C@]1(CCc2ccccc2)[C@@H](C(=O)N2CCCCC2)C[C@H](CC(=O)NCCC2=CCCCC2)C(=O)N1CC3		-29.9%
Cc1ccc(S(=O)(=O)N2CCCC(C(=O)N3CCN(C)CC3)C2)cc1 (centres undefined)		-5.55%
Cc1ccc(C(=O)NC23CC4CC(CC(C4)C2)C3)c(Cl)c1		27.6%
Cc1cccc(N(Cc2ccccc2)C(=O)c2cc(S(=O)(=O)N3CCOCC3)ccc2F)c1		-24.2%
O=S(=O)(c1ccc(NC(=S)NN=C(C2CC2)C2CC2)cc1)N1CCOCC1		7.52%
CC(C)(C)NS(=O)(=O)NC(=O)C1=C(N2CCCC2)COC1=O		16.4%
CC1CCc2[nH]c3ccc(C(=O)N(C)CC(=O)Nc4cccc(F)c4)cc3c2C1 (centres undefined)		-15.3%
CCN1CCN(C2CCCCC2NS(=O)(=O)c2ccc(Cl)cc2)CC1 (centres undefined)		10.8%
O=C(Nc1ccc(Br)cn1)C1CCN(S(=O)(=O)c2cccs2)CC1	5.8 µM (active)	
Cc1cccc(Nc2ccccc2C(=O)NCc2ccco2)c1C		-5.52%
CCOC(=O)N1CCN(Cc2nc3c(c(=O)n(C)c(=O)n3C)n2Cc2ccccc2)CC1	10.3 µM (active)	
O=C(Nc1ccncc1)c1c(F)cccc1F	6.51 µM (active)	
CC(C)(c1ccccc1)c1ccc(OCCN2CCCC2)cc1		3.08%
COc1ccccc1NS(=O)(=O)c1ccc(C)c(C(=O)NCC(c2ccco2)N(C)C)c1 (centres undefined)		7.5%
CCN(c1ccccc1)S(=O)(=O)c1ccc(C(=O)Nc2nccs2)cc1		-19.3%
CCN(CC)S(=O)(=O)c1ccc(N2CCOCC2)c(NC(=O)C(C)Oc2ccc(F)cc2)c1 (centres undefined)	8.2 µM (active)	
COc1ccc(C(=O)COC(=O)CN2C(=O)C3CC=CCC3C2=O)c(OC)c1 (centres undefined)		0%

Compound	Potency	activity change, negative = inhibition
CCc1ccc2[nH]c(=O)c(Cc3ccccc3)c(O)c2c1		-6.81%
Cc1cccc(OCC(O)Cn2c(N3CCCCC3)nc3c2c(=O)[nH]c(=O)n3C)c1 (centres undefined)		-12.2%
Cc1ccccc1Nc1nc(N)nc(COC(=O)CCC(=O)c2ccc(F)cc2)n1		16.3%
CCCCc1ccc(NS(=O)(=O)c2cccc(C(=O)N3CCCN(C)CC3)c2)cc1		14.4%
COc1ccc(N(C(=O)c2snc(C(N)=O)c2N)C(C(=O)NC2CCCC2)c2ccc(C)o2)c(OC)c1 (centres undefined)		-8.34%
Cc1ccc(C)c(C(=O)COC(=O)Cn2[nH]c(=O)c3ccccc3c2=O)c1		-0.316%
CN(C)CCn1c2c(c(SCC(=O)NCc3ccccc3)nc1=O)CCC2		13.9%
CSc1ccccc1C(=O)OCC(=O)N1CCN(C(C)=O)CC1		6.83%
CN(C)S(=O)(=O)c1ccc(C(=O)NCC(C)(C)N2CCOCC2)cc1		-0.438%
CCc1cccc(NC(=O)CCC(=O)O)c1		4.12%
C=CCC[C@@H](Cc1ccc(F)cc1)C(=O)OC[C@H](Cc1c[nH]c2ccccc12)NC(=O)[C@@H](CC=C)CC(=O)N(CCO)Cc1ccccc1	20.6 µM (active)	
CCOC(=O)c1cccc(NC(=O)C2CCN(c3ncnc4c3nc3n4CCCCC3)CC2)c1	0.461 µM (active)	
CC1CC(C)CN(C(=O)COC(=O)c2ccc3ncsc3c2)C1 (centres undefined)		22.9%
CCc1nn(CC(=O)N2CCN(c3cc(C)ccc3C)CC2)c(=O)c2cc3occc3n12		9.86%
COc1ccc(CNC(=O)COC(=O)C(CCSC)N2C(=O)c3ccccc3C2=O)cc1 (centres undefined)		0%
COc1ccc(CC(=O)Nc2cc(S(=O)(=O)N3CCCCC3)ccc2N2CCN(C)CC2)cc1		-4.62%
COc1cc(OC)cc(-c2nnc(SCC(=O)Nc3ccc(C(=O)O)cc3)s2)c1		-2.89%
Cc1ccc([C@@H]2CC=C(C(=O)O)[C@H](c3cccc(Cl)c3)N2S(=O)(=O)c2ccc(C)cc2)cc1		10.9%
Cc1sc2ncnc(N3CCC(C(=O)Nc4ccc(F)cc4Cl)CC3)c2c1C	20.6 µM (active)	
Cc1ccc(NC(=O)C2CCC(C(C)(C)C)CC2)cc1S(=O)(=O)N1CCOCC1 (centres undefined)	23.1 µM (active)	
Cc1onc(-c2ccc(Cl)cc2)c1-c1ccnn1S(=O)(=O)c1ccc(Cl)cc1	14.6 µM (active)	
COc1cc(OC)cc(C(=O)NNC(=O)Cc2cccs2)c1		19%
O=C(NCc1ccncc1)c1cccc(NS(=O)(=O)c2ccc(F)c(F)c2)c1		19.7%
COc1ccc(C)cc1NC(=O)CSc1cccc[n+]1[O-]		0%
